Among all 5,500 compounds or so, about 2,000 (36%) were called active. Another 18% or so got no clear call; they are omitted. Cut-off read from the data, not from the text of the source: active = normalized growth mostly below about 0.91 (no sharp cut-off); inconclusive = no clear call, values can overlap the other calls; inactive = mostly above about 0.92. The list shows a part of the results.
Test: chemical genetic growth profiling, strain panel (AID 1159580);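 note: tested at 20 µM; growth read once vehicle control cultures reached saturation at 30 °C; 1 = growth at the plate median or of vehicle wells; lower values mean less growth of the strain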
Conditions: growth OD
[1] = S. cerevisiae deletion strains, locus YAL040C, strain CLN3, stronger effect = lower value
[2] = S. cerevisiae deletion strains, locus YCL061C, strain MRC1 (second series), stronger effect = lower value
[3] = S. cerevisiae deletion strains, locus YDR363W, strain ESC2, stronger effect = lower value
[4] = S. cerevisiae deletion strains, locus YER002W, strain NOP16, stronger effect = lower value
[5] = S. cerevisiae deletion strains, locus YJR075W, strain HOC1, stronger effect = lower value
[6] = S. cerevisiae deletion strains, locus YMR263W, strain SAP30, stronger effect = lower value
[7] = S. cerevisiae deletion strains, locus YMR307W, strain GAS1, stronger effect = lower value
[8] = S. cerevisiae deletion strains, locus YNL153C, strain GIM3, stronger effect = lower value
[9] = S. cerevisiae deletion strains, locus YNL175C, strain NOP13, stronger effect = lower value
[10] = S. cerevisiae deletion strains, locus YNL197C, strain WHI3, stronger effect = lower value
[11] = S. cerevisiae deletion strains, locus YNL224C, strain SQS1, stronger effect = lower value
[12] = S. cerevisiae deletion strains, locus YNL322C, strain KRE1, stronger effect = lower value
[13] = S. cerevisiae deletion strains, locus YOR083W, strain WHI5 (second series), stronger effect = lower value
[14] = S. cerevisiae deletion strains, locus YPL241C, strain CIN2, stronger effect = lower value
[15] = S. cerevisiae deletion strains, locus YAL013W, strain DEP1, stronger effect = lower value
[16] = S. cerevisiae deletion strains, locus YBR229C, strain ROT2, stronger effect = lower value
[17] = S. cerevisiae deletion strains, locus YDL101C, strain DUN1, stronger effect = lower value
[18] = S. cerevisiae deletion strains, locus YGR078C, strain PAC10, stronger effect = lower value
[19] = S. cerevisiae deletion strains, locus YLR039C, strain RIC1, stronger effect = lower value
[20] = S. cerevisiae deletion strains, locus YLR262C, strain YPT6, stronger effect = lower value
[21] = S. cerevisiae deletion strains, locus YPL055C, strain LGE1, stronger effect = lower value

Measured: normalized growth

NCC1OC(O[C@@H]2[C@H](O)C(OC3C(O)C(N)CC(N)C3OC3OC(CO)C(O)C(O)C3N)O[C@@H]2CO)C(N)C(O)C1O (stereo partly drawn)
inactive: [1] 1.07 | [2] 1 | [3] 1.02 | [4] 1.02 | [5] 1 | [6] 0.997 | [7] 1 | S. cerevisiae deletion strains, locus YNL128W, strain TEP1, stronger effect = lower value 1.01 | [8] 1.03 | [9] 1.01 | [10] 1.01 | [11] 1.01 | [12] 0.993 | [13] 1.02 | [14] 1

CCc1cc2c(cc1C(=O)CC1(O)C(=O)Nc3ccc(Br)cc31)C(C)(C)CCC2(C)C (stereo not drawn)
inactive: [15] 1.01 | [16] 1.01 | S. cerevisiae deletion strains, locus YCL061C, strain MRC1, stronger effect = lower value 1.02 | [17] 1.02 | S. cerevisiae deletion strains, locus YDL134C, strain PPH21, stronger effect = lower value 1.01 | S. cerevisiae deletion strains, locus YDR150W, strain NUM1, stronger effect = lower value 0.953 | S. cerevisiae deletion strains, locus YEL061C, strain CIN8, stronger effect = lower value 0.978 | [18] 1.02 | S. cerevisiae deletion strains, locus YHR030C, strain SLT2, stronger effect = lower value 1.02 | S. cerevisiae deletion strains, locus YHR087W, strain rtc3, stronger effect = lower value 0.961 | S. cerevisiae deletion strains, locus YJR043C, strain POL32, stronger effect = lower value 1.01 | [5] 0.979 | [19] 1.03 | S. cerevisiae deletion strains, locus YLR058C, strain SHM2 (second series), stronger effect = lower value 1.01 | S. cerevisiae deletion strains, locus YLR085C, strain ARP6, stronger effect = lower value 1.02 | [20] 1.01 | S. cerevisiae deletion strains, locus YML094W, strain GIM5, stronger effect = lower value 0.997 | S. cerevisiae deletion strains, locus YMR219W, strain ESC1, stronger effect = lower value 1 | [6] 1.06 | [7] 0.959 | [8] 1.01 | S. cerevisiae deletion strains, locus YNL298W, strain CLA4 (second series), stronger effect = lower value 0.998 | [12] 1.01 | S. cerevisiae deletion strains, locus YNR030W, strain Alg12, stronger effect = lower value 1.01 | [21] 0.921 | [14] 1.02 | S. cerevisiae deletion strains, locus YPR135W, strain CTF4, stronger effect = lower value 1.06

CC(C)C(=O)c1c(C(C)C)nn2ccccc12
inactive: [15] 0.972 | [1] 1.06 | [2] 0.985 | [3] 0.995 | [4] 0.983 | [18] 0.984 | S. cerevisiae deletion strains, locus YGR229C, strain SMI1, stronger effect = lower value 0.942 | [5] 0.991 | [9] 0.985 | [10] 0.985 | [11] 0.962 | [12] 0.985 | [13] 0.936 | [21] 0.967

CC1=CCC2C3(C)C1=CC(=O)OC3CC1C(C)(C)CC(O)C(O)C12C (stereo not drawn)
inactive: S. cerevisiae deletion strains, locus YBR021W, strain FUR4, stronger effect = lower value 0.993 | [16] 1.02 | S. cerevisiae deletion strains, locus YCL029C, strain bik1, stronger effect = lower value 1 | S. cerevisiae deletion strains, locus YDL035C, strain GPR1, stronger effect = lower value 1.06 | S. cerevisiae deletion strains, locus YDL074C, strain BRE1, stronger effect = lower value 1.07 | [17] 1.01 | S. cerevisiae deletion strains, locus YDL185W, strain tfp1, stronger effect = lower value 0.996 | S. cerevisiae deletion strains, locus YDL192W, strain arf1, stronger effect = lower value 1.01 | S. cerevisiae deletion strains, locus YDR101C, strain arx1, stronger effect = lower value 1.02 | S. cerevisiae deletion strains, locus YDR162C, strain NBP2, stronger effect = lower value 1.02 | S. cerevisiae deletion strains, locus YDR318W, strain mcm21, stronger effect = lower value 0.981 | S. cerevisiae deletion strains, locus YDR388W, stronger effect = lower value 0.994 | S. cerevisiae deletion strains, locus YDR502C, strain sam2, stronger effect = lower value 0.998 | S. cerevisiae deletion strains, locus YER110C, stronger effect = lower value 0.991 | S. cerevisiae deletion strains, locus YER155C, strain BEM2, stronger effect = lower value 1 | S. cerevisiae deletion strains, locus YER167W, strain BCK2, stronger effect = lower value 1.03 | S. cerevisiae deletion strains, locus YGL078C, strain dbp3, stronger effect = lower value 1 | S. cerevisiae deletion strains, locus YGL086W, strain mad1, stronger effect = lower value 0.995 | S. cerevisiae deletion strains, locus YGL248W, strain PDE1, stronger effect = lower value 1.01 | S. cerevisiae deletion strains, locus YGR135W, strain pre9, stronger effect = lower value 0.979 | S. cerevisiae deletion strains, locus YGR252W, strain gcn5, stronger effect = lower value 0.96 | S. cerevisiae deletion strains, locus YHR079C, strain IRE1 (second series), stronger effect = lower value 0.989 | S. cerevisiae deletion strains, locus YHR094C, strain hxt1, stronger effect = lower value 0.99 | S. cerevisiae deletion strains, locus YHR129C, strain ARP1, stronger effect = lower value 1.01 | S. cerevisiae deletion strains, locus YHR200W, strain rpn10, stronger effect = lower value 0.983 | S. cerevisiae deletion strains, locus YIL066C, strain RNR3, stronger effect = lower value 1.05 | S. cerevisiae deletion strains, locus YIL073C, strain SPO22, stronger effect = lower value 1 | S. cerevisiae deletion strains, locus YIL125W, strain kgd1, stronger effect = lower value 1.01 | S. cerevisiae deletion strains, locus YIR030C, strain dcg1, stronger effect = lower value 0.986 | S. cerevisiae deletion strains, locus YJL095W, strain BCK1, stronger effect = lower value 1.03 | S. cerevisiae deletion strains, locus YJL134W, strain LCB3, stronger effect = lower value 1.01 | S. cerevisiae deletion strains, locus YJL168C, strain set2, stronger effect = lower value 0.991 | S. cerevisiae deletion strains, locus YJL187C, strain SWE1 (second series), stronger effect = lower value 1 | S. cerevisiae deletion strains, locus YKL009W, strain mrt4, stronger effect = lower value 1.05 | S. cerevisiae deletion strains, locus YKL068W, stronger effect = lower value 0.993 | S. cerevisiae deletion strains, locus YKL085W, strain MDH1 (second series), stronger effect = lower value 0.991 | S. cerevisiae deletion strains, locus YKL085W, strain MDH1, stronger effect = lower value 0.991 | S. cerevisiae deletion strains, locus YKL190W, strain CNB1, stronger effect = lower value 1.01 | S. cerevisiae deletion strains, locus YKR001C, strain vps1, stronger effect = lower value 1.02 | [19] 1.12 | S. cerevisiae deletion strains, locus YLR058C, strain SHM2, stronger effect = lower value 1.04 | S. cerevisiae deletion strains, locus YLR102C, strain apc9, stronger effect = lower value 0.991 | [20] 1.17 | S. cerevisiae deletion strains, locus YLR268W, strain sec22, stronger effect = lower value 1.03 | S. cerevisiae deletion strains, locus YLR330W, strain CHS5, stronger effect = lower value 1.01 | S. cerevisiae deletion strains, locus YLR371W, strain rom2, stronger effect = lower value 1 | S. cerevisiae deletion strains, locus YLR418C, strain cdc73, stronger effect = lower value 0.97 | S. cerevisiae deletion strains, locus YML016C, strain PPZ1, stronger effect = lower value 1.01 | S. cerevisiae deletion strains, locus YML032C, strain rad52, stronger effect = lower value 1 | S. cerevisiae deletion strains, locus YML124C, strain tub3, stronger effect = lower value 0.993 | S. cerevisiae deletion strains, locus YMR078C, strain ctf18, stronger effect = lower value 0.99 | S. cerevisiae deletion strains, locus YMR223W, strain ubp8, stronger effect = lower value 0.989 | [6] 1.01 | [7] 1.09 | S. cerevisiae deletion strains, locus YNL067W, strain RPL9B, stronger effect = lower value 0.997 | [8] 1.01 | S. cerevisiae deletion strains, locus YNL233W, strain BNI4, stronger effect = lower value 0.999 | S. cerevisiae deletion strains, locus YNL250W, strain rad50, stronger effect = lower value 0.962 | S. cerevisiae deletion strains, locus YNL271C, strain bni1, stronger effect = lower value 1 | S. cerevisiae deletion strains, locus YNL298W, strain CLA4, stronger effect = lower value 1.01 | S. cerevisiae deletion strains, locus YNL307C, strain MCK1, stronger effect = lower value 0.999 | S. cerevisiae deletion strains, locus YNR052C, strain pop2, stronger effect = lower value 0.998 | S. cerevisiae deletion strains, locus YOL012C, strain htz1 0.612 | S. cerevisiae deletion strains, locus YOL147C, strain pex11, stronger effect = lower value 0.998 | S. cerevisiae deletion strains, locus YOR061W, strain CKA2, stronger effect = lower value 1.06 | S. cerevisiae deletion strains, locus YOR069W, strain VPS5, stronger effect = lower value 1.01 | S. cerevisiae deletion strains, locus YOR136W, strain idh2, stronger effect = lower value 0.996 | S. cerevisiae deletion strains, locus YOR144C, strain elg1, stronger effect = lower value 1 | S. cerevisiae deletion strains, locus YOR184W, strain ser1, stronger effect = lower value 1.04 | S. cerevisiae deletion strains, locus YOR316C, strain cot1, stronger effect = lower value 0.989 | [14] 1.01 | S. cerevisiae deletion strains, locus YPR119W, strain clb2, stronger effect = lower value 0.987 | S. cerevisiae deletion strains, locus YPR141C, strain kar3, stronger effect = lower value 1 | S. cerevisiae deletion strains, locus YPR163C, strain tif3, stronger effect = lower value 1 | S. cerevisiae deletion strains, locus YPR167C, strain met16, stronger effect = lower value 0.985 | S. cerevisiae deletion strains, strain wtn01, stronger effect = lower value 1.01 | S. cerevisiae strains, strain wild type, stronger effect = lower value 1.04
